Results on 14 compounds are retold here after PubChem BioAssay (EPA / NIEHS).

Calls of active or inactive are those of the source. How the source made its calls: active means hit-call score of the fitted dose curve at least 0.9, where 1 is the maximum; inactive means score below 0.9.

The test is described as follows: BSK_BF4T_SRB: Viability Assessment in the BioMAP Diversity Plus: BF4T Assay (AID 2284274). The settings on record: primary human bronchial epithelial cells with fibroblasts. How it is done:
BSK_BF4T is a cell-based, multiplexed-readout assay that uses bronchial epithelial cells and dermal fibroblasts, a human vascular primary cell, with measurements taken at 24 hours after chemical dosing in a microplate: 96-well plate.BSK_BF4T_SRB is an assay component measured in the BSK_BF4T assay. It measures 0.1% sulforhodamine related to cell death using Sulforhodamine staining technology.Data from the assay component BSK_BF4T_SRB was analyzed at the endpoint, BSK_BF4T_SRB, in the positive analysis fitting direction relative to DMSO as the negative control and baseline of activity. Using a type of viability reporter, gain or loss-of-signal activity can be used to understand protein changes. To generalize the intended target to other relatable targets, this assay endpoint is annotated to the 'cell morphology' intended target family, where the subfamily is 'cell conformation'.
The levels of cell surface (or secreted, indicated by the prefix "s") biomarker endpoints were measured by ELISA. Overt cytotoxicity to cells in confluent adherent cultures (all systems other than the BT system) was assessed by measuring total protein levels using sulforhodamine B (SRB) staining in parallel cultures at the time of biomarker measurements, indicated as SRB endpoints. For proliferation assays for adherent cell types, individual cell types are cultured at sub-confluence and relative cell numbers quantified by SRB staining at time points optimized for each system (48 h: 3C and CASM3C systems; 72 h: BT and HDF3CGF systems; 96 h: SAg system). SRB was performed by staining cells with 0.1% SRB after fixation with 10% TCA and reading wells at 560 nm.Viability and proliferation of PBMC (T cells) was quantified by Alamar Blue reduction for the SAg and BT systems. For PBMC viability (referred to as PBMC Cytotoxicity within the assay endpoint names), cells were plated (75,000/well in a 96-well plate) and then chemical samples added for 1 h before addition of activators, SEB and TSST-1 (20 ng/mL final concentration each). Cells were incubated for 90 h. Then, Alamar Blue (20 uL/well) (Invitrogen, Cat DAL1100) was added for 6 h, and the plates were read with a fluorescence microplate reader at 546/580 nm (excitation/emission). For PBMC proliferation, cells were plated and activated as above but incubated for only 16 h prior to addition of Alamar Blue. Plates were read after 6 h.
Take `C=CC(=O)OCC(F)(F)C(F)F`: the result was inactive.
On to `FC(F)(F)C(F)(C(F)(F)F)C(F)(F)C(F)(F)CC1CO1` (centres undefined), for which the result was inactive.
Take `CC(O)C(F)(F)C(F)(F)F` (centres undefined): the result was inactive.
For `O=S(=O)(F)C(F)(F)C(F)(F)C(F)(F)C(F)(F)C(F)(F)C(F)(F)C(F)(F)C(F)(F)F`, the outcome was inactive.
For `OCC(F)(F)OC(F)(F)C(F)(F)OC(F)(F)CO`, the outcome was inactive.
Under `OCC(F)(F)OC(F)(F)C(F)(F)OC(F)(F)C(F)(F)OC(F)(F)CO` stands “inactive”; under `COC(=O)C(F)(F)C(F)(F)OC(F)(C(F)(F)F)C(F)(F)OC(F)=C(F)F` (centres undefined), “inactive”.
Consider `NC(=O)C(F)(F)C(F)(F)F`, for which the result was inactive.
For the compound `O=C(O)C(F)(F)OC(F)(F)C(F)(F)OC(F)(F)F`, the outcome was inactive.
Take `O=C(O)C(F)(F)OC(F)(F)C(F)(F)OC(F)(F)C(=O)O`: the result was inactive.
Consider `O=C(O)C=CC(F)(C(F)(F)F)C(F)(F)F`, for which the outcome was inactive.
Under `OCC(F)(F)OC(F)(F)C(F)(F)OC(F)(F)C(F)(F)OC(F)(F)F` stands “inactive”; under `O=C(O)C(F)(OC(F)(F)C(F)(F)C(F)(F)F)C(F)(F)F` (centres undefined), “inactive”; under `O=C(O)C(F)(F)C(F)(F)C(=O)O`, “inactive”.
